Results: the antibiotic and cytotoxicity screens of Wong et al. (2023)
The campaign covered roughly 39,000 compounds. About 3,300 (8.5%) were called active. The entries come from a sample that favours actives as a whole.

test system: HepG2; assay: cytotoxicity call (relative viability < 0.9); details: 10 µM

SMILES | cytotoxicity call
C[C@@H]1CCCCO[C@@H](CN(C)C(=O)c2ccccc2)[C@@H](C)CN([C@@H](C)CO)C(=O)c2cc(NC(=O)c3ccccc3)ccc2O1 | inactive
CC(C)NC(=O)Nc1ccc2c(c1)C(=O)N([C@@H](C)CO)C[C@@H](C)[C@@H](CN(C)C(=O)Nc1ccccc1)OCCCC[C@H](C)O2 | inactive
CS(=O)(=O)NC[C@@]12COC[C@H]1CN(C(=O)c1cnccn1)C2 | inactive
C[C@H](CO)N1C[C@H](C)[C@H](CN(C)S(=O)(=O)c2cn(C)cn2)OCCCC[C@H](C)Oc2ccc(NS(=O)(=O)c3ccccc3)cc2C1=O | inactive
COc1ccc(CN(C)C[C@H]2OCCCC[C@H](C)Oc3ccc(NC(=O)Nc4ccc5c(c4)OCO5)cc3C(=O)N([C@H](C)CO)C[C@H]2C)cc1 | inactive
O=C1c2ccccc2-c2nc(-c3ccccc3)cc3cccc1c23 | inactive
C[C@@H]1CN([C@H](C)CO)C(=O)c2cc(NC(=O)Nc3ccc4c(c3)OCO4)ccc2O[C@H]1CN(C)Cc1ccc(Oc2ccccc2)cc1 | inactive
Cc1ccc(S(=O)(=O)Nc2ccc3c(c2)C(=O)N([C@@H](C)CO)C[C@H](C)[C@H](CN(C)C(=O)Nc2cccc4ccccc24)OCCCC[C@H](C)O3)cc1 | inactive
Cc1noc(C)c1S(=O)(=O)Nc1ccc2c(c1)C(=O)N([C@H](C)CO)C[C@@H](C)[C@@H](CN(C)Cc1ccc(Cl)c(Cl)c1)OCCCC[C@H](C)O2 | active
CC/C(=C\C(=N\O)C(N)=O)[C@@H](C)[N+](=O)[O-] | inactive
C[C@@H]1CN([C@@H](C)CO)C(=O)c2cccc(NC(=O)Nc3cccc4ccccc34)c2O[C@@H]1CN(C)S(=O)(=O)c1cccs1 | inactive
C[C@@H]1CCCCO[C@H](CN(C)S(=O)(=O)c2cccs2)[C@@H](C)CN([C@H](C)CO)C(=O)c2cc(NC(=O)Nc3cccc4ccccc34)ccc2O1 | inactive
COC[C@@H](O)CNc1ncnc2c1CCNCC2 | inactive
C[C@@H]1CCCCO[C@@H](CN(C)C(=O)Nc2ccc(C(F)(F)F)cc2)[C@H](C)CN([C@@H](C)CO)C(=O)c2cc(NC(=O)Nc3ccc4c(c3)OCO4)ccc2O1 | inactive
CC(C)NC(=O)Nc1ccc2c(c1)CC(=O)N([C@@H](C)CO)C[C@@H](C)[C@@H](CN(C)S(=O)(=O)c1ccccc1)O2 | inactive
C[C@H](CO)N1C[C@H](C)[C@H](CN(C)C(=O)CN(C)C)Oc2cc(-c3ccc(C#N)cc3)ccc2S1(=O)=O | inactive
C[C@@H]1CN([C@@H](C)CO)C(=O)Cc2cc(NC(=O)Nc3ccc(F)cc3)ccc2O[C@@H]1CN(C)Cc1ccc(C(=O)Nc2ccccc2N)cc1 | active
O=C(C[C@H]1CC[C@@H]2[C@H](COC[C@H](O)CN2C(=O)Nc2ccc(F)cc2)O1)NCCCN1CCOCC1 | inactive
C[C@@H]1CCCCO[C@H](CN(C)S(=O)(=O)c2ccc(F)cc2)[C@@H](C)CN([C@H](C)CO)C(=O)c2cc(NC(=O)NC3CCCCC3)ccc2O1 | active
C[C@@H]1CN([C@H](C)CO)C(=O)Cc2cc(NC(=O)CCC(F)(F)F)ccc2O[C@H]1CN(C)S(=O)(=O)c1cccs1 | inactive
Cc1noc(C)c1S(=O)(=O)N(C)C[C@H]1Oc2ccc(NC(=O)CCC(F)(F)F)cc2CC(=O)N([C@@H](C)CO)C[C@@H]1C | inactive

SMILES | cytotoxicity call
COc1c(N2CCNC(C)C2)c(F)cc2c(=O)c(C(=O)O)cn(C3CC3)c12 (stereo unspecified) | active
CC[C@@](C)(Nc1n[nH]c(=O)[nH]c1=O)C(=O)O | inactive
CCOc1ccc(Nc2c3ccccc3nc3ccccc23)cc1 | active
Cc1cccc2c1OCC[C@@H](N)C2=O | inactive
CC(C)(C)OC(=O)C[C@@H]1CC=CC[C@H](CC(=O)N[C@@H](CO)Cc2ccccc2)C(=O)N2CCC[C@@H]2COC1=O | inactive
COc1ccc(CN(C)C[C@@H]2Oc3ccc(NC(=O)Cn4cnnn4)cc3CC(=O)N([C@H](C)CO)C[C@@H]2C)cc1 | inactive
CCNC(=O)C[C@@H]1CC[C@H](NC(=O)C2CCOCC2)[C@H](CO)O1 | inactive
C[C@H](CO)N1C[C@H](C)[C@H](CN(C)C(=O)c2ccccc2F)Oc2ncc(C#Cc3ccncc3)cc2C1=O | inactive
C[C@H](CO)N1C[C@H](C)[C@H](CN(C)Cc2ccc(C(F)(F)F)cc2)Oc2ccc(NC(=O)CCC(F)(F)F)cc2C1=O | inactive
C[C@@H]1CN([C@H](C)CO)C(=O)c2cc(NC(=O)Cn3cnnn3)ccc2O[C@@H]1CN(C)CC1CC1 | inactive
CCC(C)n1ncn(-c2ccc(N3CCN(c4ccc(OCC5COC(Cn6cncn6)(c6ccc(Cl)cc6Cl)O5)cc4)CC3)cc2)c1=O.Cl.Cl (stereo unspecified) | active
NCC(O)c1ccc(O)c(O)c1.O=C(O)C(O)C(O)C(=O)O (stereo unspecified) | active
C[C@@H]1CN([C@@H](C)CO)C(=O)c2cc(NC(=O)Nc3ccc(C(F)(F)F)cc3)ccc2O[C@@H]1CN(C)Cc1ccc(Cl)c(Cl)c1 | active
C[S+](CC[C@H](N)C(=O)O)C[C@H]1O[C@@H](n2cnc3c(N)ncnc32)[C@H](O)[C@@H]1O (stereo partly specified) | inactive
C[C@H]1CN([C@@H](C)CO)C(=O)c2cccc(NC(=O)c3nc4ccccc4s3)c2O[C@@H]1CN(C)C(=O)Nc1ccc(C(F)(F)F)cc1 | inactive
C[C@@H]1O[C@@H](OC[C@H]2O[C@@H](Oc3c(-c4ccc(O)cc4)oc4cc(O)cc(O)c4c3=O)[C@H](O)[C@@H](O)[C@@H]2O)[C@H](O)[C@H](O)[C@H]1O | inactive
CCS(=O)(=O)Nc1ccc2c(c1)C(=O)N(C)[C@H]1CC[C@@H](CC(=O)NCc3ccccc3F)O[C@@H]1CO2 | inactive
ON/C=N\c1nonc1-c1cccnc1 | inactive
COC(=O)[C@@H](Cc1ccc(-n2cc(COc3ccccc3/C=C(C)/C=C/C(=O)NO)nn2)cc1)N1CC2=CCCC=C[C@@H]2[C@H]1[C@H](O)Cc1ccccc1 | active
Cl.Cl.N=C(N)N | inactive
